Among all 96,000 compounds or so, about 19,000 (20%) were called active.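 How the source made its calls: active means blocking of liver enzyme CYP2C9 beyond about 50% at 5 µM (limit read from the data); inactive means the rest.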 Not all results are given here.

These results are taken from PubChem BioAssay AID777 (Sanford-Burnham Center for Chemical Genomics, 2007).

The target of the experiment is Cytochrome P450 2C9 (Homo sapiens) (UniProt P11712). Put plainly: blockers of cytochrome P450 2C9 activity – biochemical, luminescence, ADME assay, primary screen (AID 777). The settings on record: CYP2C9 Supersomes, luciferin-H conversion, at 5 µM, active compounds read high.
Cytochrome P450 2C9 (Homo sapiens), sequence (P11712 whole entry, looked up): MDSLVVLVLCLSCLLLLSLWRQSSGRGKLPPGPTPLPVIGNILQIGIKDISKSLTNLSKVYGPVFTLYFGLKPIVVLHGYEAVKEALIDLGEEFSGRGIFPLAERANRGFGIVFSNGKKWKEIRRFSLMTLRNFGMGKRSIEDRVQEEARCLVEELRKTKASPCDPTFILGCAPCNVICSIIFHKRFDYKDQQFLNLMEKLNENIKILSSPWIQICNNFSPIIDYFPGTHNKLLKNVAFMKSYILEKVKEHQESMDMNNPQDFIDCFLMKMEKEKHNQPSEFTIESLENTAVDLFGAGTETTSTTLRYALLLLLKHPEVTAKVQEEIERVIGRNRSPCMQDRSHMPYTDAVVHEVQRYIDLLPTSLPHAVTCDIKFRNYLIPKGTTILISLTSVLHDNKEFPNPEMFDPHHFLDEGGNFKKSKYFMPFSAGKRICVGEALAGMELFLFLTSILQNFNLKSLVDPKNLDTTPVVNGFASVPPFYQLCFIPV
As a reminder, the inhibition is the relative decrease from the control value, in per cent. Take `COC(=O)C(CC(=O)Nc1cc(C)ccc1C)Nc1ccccc1OC` (centres undefined): the inhibition is 7.7% (inactive). With `Cc1nc2nc(COc3ccccc3)[nH]n2c(=O)c1Cc1ccccc1`, the inhibition is 17.5% (inactive).

Take `COc1ccc(-n2c(Cc3cccn3C)nnc2SCC(=O)Nc2cc(C)cc(C)c2)cc1`: the inhibition is 28.5% (inactive). For `CCN1C(=O)c2cccc3c(N)ccc1c23`, the inhibition is 7.7% (inactive). As for `O=C(c1ccco1)N1CCN(c2cccc(Cl)c2)CC1`, the figure is 17.6% (inactive); as for `CC1CCCN(C(C(=O)Nc2ccc(C(C)C)cc2)c2ccc3c(c2)OCO3)C1` (centres undefined), 16.7% (inactive). In the case of `Cc1cc(Cl)c(S(=O)(=O)NCc2cccnc2)cc1OCC(N)=O`, the inhibition was -9.2% (inactive). As to `COc1ccc(C)cc1NC(=O)c1[nH]c(C)c(C(C)=O)c1C`, the inhibition was 34% (inactive). Take `Cc1cccc(C)c1NC(=O)c1ccc(CN2CCc3ccccc3C2)cc1`: the inhibition is -5.8% (inactive). As for `O=C(/C=C/Nc1ccccc1)c1cnc(-c2ccccc2)s1`, the figure is 12.6% (inactive). Next, `O=C(NCc1ccco1)C1CCCN(S(=O)(=O)c2cccc3nonc23)C1` (centres undefined): 2.8% (inactive); `CCCCc1nc2ccccc2c(=O)n1NC(=O)c1c(O)c2cccc3c2n(c1=O)CC3`: 20.8% (inactive). `O=c1c2ccccc2nc2n1C1(CCCCC1)Cc1ccccc1-2`: the inhibition is 87.7% (active).

`Cc1ccc(-n2ncc3c2ncn2nc(-c4ccco4)nc32)c(C)c1`: the inhibition was 0.2% (inactive). As for `CCOC(=O)c1sc(NC(=O)CSc2nc(C)cc(C(F)(F)F)n2)c(C#N)c1C`, the figure is 24.8% (inactive); as for `CN1/C(=C\C=C2\N=C(c3ccc(F)cc3)OC2=O)C(C)(C)c2ccccc21`, 64.7% (active). Turning to `CCOC(=O)C1(S(=O)(=O)c2ccc(Cl)cc2)CCN(Cc2ccccc2)CC1`, the inhibition was 21.8% (inactive). As for `O=C1CSC(c2ccccc2)N1c1nc(-c2ccc(Cl)cc2Cl)cs1` (centres undefined), the figure is 21.8% (inactive). As for `O=C(NCc1ccco1)c1cc2sccc2n1Cc1ccc(F)cc1`, the figure is 60.8% (active); as for `Cc1cccc(OCc2nnc(SCn3nnc4ccccc4c3=O)o2)c1`, 35.9% (inactive).

In the case of `CCCc1nc2ccccc2c(=O)n1/N=C/c1ccc(O)c(O)c1`, the inhibition was 85.3% (active).

As to `CCC(C)NC(=O)C1CCC(=O)N1Cc1ccc(C)cc1` (centres undefined), the inhibition was 3.2% (inactive). For the compound `COc1cc(/C=N/NC(=O)Nc2ccccc2)ccc1OCCOc1ccccc1C`, the inhibition was 11.2% (inactive). Consider `COCCn1c(C)cc(C(=O)CSc2ncnc3sc4c(c23)CCC4)c1C`, for which the inhibition was -41.7% (inactive). Next, `CCCOc1ccc(C2NC(=O)NC(c3ccccc3)=C2C(C)=O)cc1OCC` (centres undefined): 37.3% (inactive).

For the compound `COc1ccc(S(=O)(=O)NC(CC(=O)NCc2ccccc2OC)c2ccco2)cc1` (centres undefined), the inhibition was -43.6% (inactive).

As for `CC(C)OCCCNc1nc2c(c(=O)n(Cc3ccccc3F)c(=O)n2C)n1C`, the inhibition was 22.3% (inactive).

On to `Cc1ccccc1-c1nc(CS(=O)(=O)CC(=O)N2CCc3ccccc3C2)c(C)o1`, for which the inhibition was 72.4% (active). Next, `Cc1ccc(N(Cc2ccc(C(=O)Nc3ccccc3C(=O)NCc3ccco3)cc2)S(C)(=O)=O)cc1C`: 72% (active); `Cc1cccc(Nc2ccccc2C(=O)NCc2ccco2)c1C`: 27.2% (inactive). As for `CC1=CC(C)(C)N(C(=O)CSc2nccn2C)c2cc(C)ccc21`, the figure is 61.4% (active); as for `O=C(NCCN1CCOCC1)[C@H](Cc1ccccc1)N1C(=O)c2ccccc2C1=O`, -32.6% (inactive). With `CN(CC(=O)NC1CCCCC1)S(=O)(=O)c1cccc2cccnc12`, the inhibition was -46% (inactive).

As to `CCOC(=O)c1c(NC(=S)NC(=O)c2ccco2)sc2c1CCCC2`, the inhibition was 0.4% (inactive). Take `Fc1ccccc1C(c1nnnn1Cc1ccc2c(c1)OCO2)N1CCN(Cc2ccccc2)CC1` (centres undefined): the inhibition is 45.6% (inactive). Take `Cc1cc(C)nc(SCc2ccccc2C#N)n1`: the inhibition is -24.8% (inactive).

As for `CCOc1ccc(OCc2ccc(C(=O)Nc3cccc(C)n3)o2)cc1`, the inhibition was 40.9% (inactive). Next, `O=C(c1ccccc1)N1CCN(C(=O)N2CCCCC2)CC1`: 1.9% (inactive). As for `O=C(NCCOc1ccccc1)c1ccccc1`, the figure is -2.4% (inactive).

For the compound `CCC(C)N1C(=O)S/C(=C/c2ccc(Sc3nc4ccccc4[nH]3)o2)C1=O` (centres undefined), the inhibition is 60% (active).

On to `COc1ccc(C(=O)CN2C(=O)NC(C)(c3ccc(C)cc3)C2=O)cc1OC` (centres undefined), for which the inhibition was 17.2% (inactive).

Regarding `COCCCNC(=O)CCc1nc2cccnc2n1Cc1ccc(OC)cc1`, the inhibition is -1.2% (inactive). For `Cc1cccc2cc(C#N)c(N3CCCC3)nc12`, the inhibition was -2.2% (inactive).

As for `O=C(OCCO)c1cc(Cl)c(C(=O)OCCO)cc1Cl`, the inhibition was 48.4% (inactive).

With `Cc1ccc(C(=O)N(CN2CCCC2=O)c2ccc(F)cc2)cc1`, the inhibition was -20% (inactive). In the case of `Cc1ccc(NC(=O)CS(=O)CC(=O)N(c2ccccc2)C(C)C(=O)NC2CCCC2)cc1` (centres undefined), the inhibition was 77.9% (active). As for `COC(=O)C(NC(C)=O)(Nc1nc2c(s1)CCCC2)C(F)(F)F` (centres undefined), the figure is 26.9% (inactive); as for `C#CCN1C(=O)C(O)(CC(=O)c2cc(OC)ccc2OC)c2ccccc21` (centres undefined), 30.3% (inactive).

Take `CN1CC(c2ccccc2)C2(COc3ccccc3C2=O)C12C(=O)Nc1ccccc12` (centres undefined): the inhibition was 20.5% (inactive).

For `Cc1ccc(C2CC(=O)NC(SCC(=O)OCc3ccccc3)=C2C#N)o1` (centres undefined), the inhibition was 97% (active).

For the compound `CCOc1cc(-c2noc(CCC(=O)N3CCOCC3)n2)ccc1OC`, the inhibition is -11.7% (inactive). As for `COCCOC(=O)C1=C(C)NC(=O)CC1c1cc2c(cc1Br)OCO2` (centres undefined), the figure is 8.2% (inactive); as for `CCOC(=O)c1sc(NC(=O)CCN2CCOCC2)c(C(=O)OCC)c1C`, 40.4% (inactive). As for `Cc1cc([N+](=O)[O-])c(-c2ccc(/C=N/n3cnnc3)o2)cc1Cl`, the figure is 77% (active); as for `CCCn1nnnc1NC(=O)COc1ccc(Cl)cc1C`, 46.7% (inactive). Next, `Cc1cc(C(=O)CC#N)c(C)n1CC(F)(F)F`: 19.4% (inactive); `CCOC(=O)N1CCN(C(=O)c2cn(C)c3ccc(S(=O)(=O)N4CCCC4)cc3c2=O)CC1`: -6.2% (inactive).

For `COc1cc(C2C(C(=O)Nc3ccccc3OC)=C(C)Nc3ncnn32)ccc1O` (centres undefined), the inhibition was 12.1% (inactive). As for `Cc1ccnc(N2CCCC(C(=O)Nc3cc(F)ccc3C)C2)n1` (centres undefined), the figure is 90.4% (active). For the compound `O=c1[nH][nH]c(=O)c2cc(N3CCCC3)ccc12`, the inhibition is 2.6% (inactive). Regarding `C/C(=C\C(=O)c1ccc(Br)cc1)N1CCCCC1`, the inhibition was 2.1% (inactive). Next, `Cn1c(Cc2csc(N)n2)nnc1SC/C=C/c1ccccc1`: 27.1% (inactive); `CCCN1Cc2cccc(C(=O)Nc3ccc(S(=O)(=O)N4CCCCCC4)cc3)c2C1=O`: 38% (inactive); `CCc1ccc2c(c1)cc(CN(C(=S)Nc1ccccc1Cl)C1CC1)c1nnnn12`: -11.3% (inactive). Next, `O=C(COc1ccc(S(=O)(=O)NCCc2ccccc2)cc1)N1CCCC1`: 45.1% (inactive); `CCC(C)(C)c1ccc(Oc2ccc(NC(=O)COC(=O)C3=COCCO3)cc2)cc1`: 76.1% (active). As to `COc1cccc(-c2cc3nc4c(c(N5CCC6(CC5)OCCO6)n3n2)CCCC4)c1`, the inhibition is 49.8% (inactive). As to `COc1ccc(C(=O)NCc2cn3ccccc3n2)cc1`, the inhibition is 2.4% (inactive). For `COc1ccc(C(=O)n2nc(-c3ccc(C)cc3)nc2N)cc1OC`, the inhibition was -9.5% (inactive).

For the compound `CCOC(=O)c1[nH]c2ccc(C)cc2c1N=C(C)N(C)C`, the inhibition is -7.9% (inactive). On to `COc1ccc(N2C(=O)CCC(C(=O)N(C)C3CCCCC3)C2c2ccc(OC)c(OC)c2)cc1` (centres undefined), for which the inhibition is 10.7% (inactive). As for `CCOC(=O)C1=C(c2ccccc2)O/C(=C(/C(=O)OC)C(F)(F)F)S1`, the figure is 20.8% (inactive); as for `CCOC(=O)CSC1=C(C#N)C(c2sccc2C)CC(=O)N1` (centres undefined), 54.8% (active); as for `COCCCNC(=O)CN1CCN(Cc2ccccc2Cl)C1=O`, -16.9% (inactive). As for `CCS(=O)(=O)Nc1ccc(C2=NN(S(=O)(=O)c3ccc(F)cc3)C(c3ccco3)C2)cc1` (centres undefined), the figure is 87.7% (active); as for `O=C(CSc1nnc(Cn2cnc3ccccc32)o1)c1ccccc1`, 32.1% (inactive). As for `Nn1c(Cc2cccc3ccccc23)nnc1SCC(=O)N1CC(=O)Nc2ccccc21`, the figure is -64.6% (inactive); as for `O=C(O)C1C2C=CC(C2)C1C(=O)N1CCN(CCO)CC1` (centres undefined), 10.3% (inactive); as for `CC(C)(C)NC(=O)COc1ccc(CNc2ccc3[nH]c(=O)[nH]c3c2)cc1`, 31.4% (inactive). Take `COC(=O)c1ccc(C(=O)OC)c(NC(=S)N2CCCCC2)c1`: the inhibition is 14% (inactive).

`O=C(NCC1CCCO1)C(C(=O)c1ccccc1)n1cc(Cl)ccc1=O` (centres undefined): the inhibition is -9.3% (inactive). As for `CCCn1c(SCC(=O)N2CCc3ccccc32)nnc1-c1ccncc1`, the figure is 45.9% (inactive).

As for `CCOC(=O)N1CCN(CC(=O)Nc2cc(C)nn2-c2nc3ccccc3s2)CC1`, the inhibition was 25.8% (inactive). As for `Cc1cc2ccccc2n2c(SCC(=O)N3CCN(C(=O)c4ccco4)CC3)nnc12`, the figure is -4.3% (inactive); as for `Cc1cc(C)c([N+](=O)[O-])cc1-c1ccc(/C=N/NC(=O)c2nonc2N)o1`, 22.2% (inactive); as for `CC(=O)Cc1nsc(NC(=O)c2ccc(COc3ccc(C)cc3)o2)n1`, 64.4% (active). As for `CCOc1ccc(NC(=O)CCC(=O)n2nc(C)cc2C)cc1`, the figure is 5.6% (inactive); as for `CC(NC(=O)CSc1nc2c(cc1C#N)CN(C)CC2)c1ccccc1` (centres undefined), 74.5% (active); as for `COc1cc(OC)cc(C(=O)NC(=S)N2CCN(c3ccc(C(F)(F)F)cc3[N+](=O)[O-])CC2)c1`, 13.9% (inactive).

Take `COC(=O)C1=C(Nc2ccc(OC)cc2)C=C(C)C(C(=O)OC)C1c1ccc(C)cc1` (centres undefined): the inhibition was 51.9% (active). As for `CCOC(=O)C(C)Oc1cccc2c(=O)n(CC(=O)N3CCc4ccccc43)ccc12` (centres undefined), the figure is 9% (inactive); as for `CC(C)Oc1ccc(CCc2n[nH]c(=S)n2Cc2ccccc2)cc1`, 16.2% (inactive). Consider `COc1ccc(C2=NO[C@@H]3C(=O)N(Cc4ccccc4)C(=O)[C@H]23)cc1OC`, for which the inhibition was 47% (inactive).

Consider `Cc1nc(NC(=O)c2cccc(Cl)c2)sc1-c1csc(Nc2cccc(Cl)c2)n1`, for which the inhibition is -17.4% (inactive). As for `NC(=O)C1CCN(C2OC(=O)c3ccccc32)CC1` (centres undefined), the inhibition is -3.4% (inactive). Regarding `C=CCOc1ccc(Cl)cc1CNCCCN1CCOCC1`, the inhibition was 9.4% (inactive). Next, `CC(=O)c1ccc2c(c1)c1ccccc1n2CC(C)C`: 20.5% (inactive); `CC(C)Oc1ccc(Oc2ccc(C(F)(F)F)cn2)cc1`: 23.3% (inactive). For `O=C(COc1ccc2c3c(c(=O)oc2c1)CCC3)NC1CCCCC1`, the inhibition was 73.7% (active).
